Screens from PubChem BioAssay.
E coli Lon inh: inhibits E. coli Lon protease. P0A9M0. purified E. coli Lon protease, fluorescence polarization. inhibition, % at 7.94 µM. 360,000 compounds, 0.42% hits. AID 602123; in the data active = inhibition above about 13%, passing the limit was not always enough
Cardiac RTF inh: cardiac RTF calcium desensitization. P19429+P45379. IANBD-labeled cardiac RTF, Ca2+ fluorescence. inhibition, % at 7.15 µM. 340,000 compounds, 0.12% hits;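 active = inhibition above the mean inhibition of all tested compounds plus 3 SD, cut at about 17% in these data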;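 note: assay run at fixed EC70 calcium of 1.6 mM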
RTF Ca sens act: increases calcium sensitivity of human cardiac regulated thin filaments. P19429+P45379. IANBD-labeled TnC RTF fluorescence at EC20 calcium; 0% EC20 calcium, 100% full calcium. activation, % at 7.2 µM. 340,000 compounds, 0.24% hits. AID 493008;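 active = activation above the mean over all tested compounds plus 3 SD, cut at about 30% in these data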;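 note: rise in fluorescence read as greater calcium sensitivity of cardiac thin filaments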
Keap1-Nrf2 PPI: Keap1-Nrf2 (human) interaction inhibition; Q14145; Keap1 Kelch-Nrf2 peptide fluorescence polarization, 1536-well; inhibition, % at 9.4 µM; 340,000 compounds, 0.15% hits; in the data active = inhibition above about 12%;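 note: human Keap1 Kelch domain with fluorescein labeled Nrf2 9mer peptide probe; higher means more block of Keap1 binding to Nrf2 peptide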
Target sequence (Q14145 whole entry, looked up, the tested form may be a part): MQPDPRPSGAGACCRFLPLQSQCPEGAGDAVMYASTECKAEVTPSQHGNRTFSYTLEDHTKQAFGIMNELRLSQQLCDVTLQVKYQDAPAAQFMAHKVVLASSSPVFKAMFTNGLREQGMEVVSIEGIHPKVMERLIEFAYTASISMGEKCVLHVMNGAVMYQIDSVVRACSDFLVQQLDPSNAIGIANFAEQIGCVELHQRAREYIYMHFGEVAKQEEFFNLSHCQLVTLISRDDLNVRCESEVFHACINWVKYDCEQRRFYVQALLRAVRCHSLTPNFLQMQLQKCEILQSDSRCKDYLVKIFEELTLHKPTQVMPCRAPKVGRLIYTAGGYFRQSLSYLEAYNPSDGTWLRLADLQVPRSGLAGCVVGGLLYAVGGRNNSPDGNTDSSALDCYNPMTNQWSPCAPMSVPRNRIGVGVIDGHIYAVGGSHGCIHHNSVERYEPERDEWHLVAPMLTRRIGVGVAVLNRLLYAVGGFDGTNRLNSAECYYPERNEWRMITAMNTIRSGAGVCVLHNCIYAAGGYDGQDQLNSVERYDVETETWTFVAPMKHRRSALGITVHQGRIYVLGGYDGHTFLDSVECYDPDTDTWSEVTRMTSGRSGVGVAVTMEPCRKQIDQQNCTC
LANA DNA inh: inhibitors of KSHV LANA C-terminal domain DNA binding; AID 504423; MBP-C-LANA/FAM-LBS DNA binding, fluorescence polarization; inhibition, % at 9 µM; 340,000 compounds, 0.078% hits;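 active = highest replicate inhibition at or above 60% at 9 µM, even if other replicates fall short; inactive = all replicates below 60% inhibition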
LANA-H2B inh: blocks KSHV LANA binding to histone H2A/H2B | Q9QR71 | inhibition, % (concentration not given with the values) | cell-free LANA-H2A/H2B peptide, fluorescence polarization | 320,000 compounds, 0.6% hits; in the data active = inhibition mostly above about 10%, no sharp cut-off; inactive = mostly below about 6.7%
E coli Lon conf: E. coli Lon inhibition confirmation. inhibition, % at 7.94 µM. purified E. coli Lon, fluorescence polarization. shares compounds with E coli Lon inh. 1,400 compounds, 31% hits. AID 602230; in the data active = inhibition above about 16%
A number is an active result; . = inactive; / = no result shown. In the library only some 1.3% were active in any assay of this set; here they are far more common.

SMILES	E coli Lon inh	Cardiac RTF inh	RTF Ca sens act	Keap1-Nrf2 PPI	LANA DNA inh	LANA-H2B inh	E coli Lon conf
CC(=O)Nc1ccc(NC(=O)CSc2ccc(-c3ccco3)nn2)cc1	17.2	.	.	.	.	.	.
O=C(Cn1ccc2ccccc2c1=O)NCCC(=O)N1CCN(c2ccccc2)CC1	.	.	.	.	.	.	/
O=C(CSc1nc2ccccc2s1)NC1CCCC1	23	.	.	.	.	.	.
NNC(=O)c1cc(Br)cs1	.	.	.	.	.	.	/
Cc1ccc(NC(=O)CSc2nnc(-c3ccco3)c(-c3ccco3)n2)cc1	161.3	.	.	.	.	.	.
COc1cc(C(=O)OCC(=O)N2c3ccccc3NC(=O)C2(C)C)ccc1OCC(C)C	21.0	.	.	.	.	.	.
Cn1c(NC2CCCCC2)cc(=O)n(C)c1=O	27	.	.	.	.	.	.
N#Cc1ccc(CC(=O)c2ccccc2)[nH]c1=O	25	.	.	.	.	/	.
OC(C#Cc1ccccn1)c1cccs1 (stereo unspecified)	30.3	.	.	.	.	.	.
CCCCOc1ccc(/C=C/C(=O)Nc2ccc([N+](=O)[O-])cc2C)cc1	.	.	.	.	.	.	/
Cc1cccc(C(=O)Nc2cccc3cccnc23)c1	.	.	.	.	.	.	/
O=C(COC(=O)c1cc(S(=O)(=O)N2CCOCC2)ccc1F)NC1CCCCC1	.	.	.	.	.	/	/
Cc1onc(-c2c(Cl)cccc2Cl)c1C(=O)N=C(N)N1CCCC1	32.9	.	.	.	.	.	.
CN=c1scc(C)n1/N=C/c1ccc(O)c(O)c1O	.	.	.	.	.	.	/
CC(C)(C)OC(=O)N1CCN(c2ccc(NC(=O)c3ccco3)cc2)CC1	.	.	.	.	.	/	/
Cc1csc(NC(=O)COc2ccc3c(c2)CCC3)n1	.	.	.	.	.	.	/
O=C(NC12CC3CC(CC(C3)C1)C2)c1cc([N+](=O)[O-])ccc1N1CCOCC1	19	.	.	.	.	.	.
CC(C)c1nc(C(=O)N2CCCC(N3CCN(c4cccc(Cl)c4)CC3)C2)cs1 (stereo unspecified)	.	.	.	.	.	.	/
Nc1nc(N=Nc2ccc(O)cc2)cc(=O)[nH]1	66.8	/	/	/	/	/	35.4
CC1Cn2c(nc3sc4c(c3c2=O)CC(C)(C)OC4)N1CCO (stereo unspecified)	.	.	.	.	.	.	/
CC(C)CN(C(=O)c1ccco1)C1CCS(=O)(=O)C1 (stereo unspecified)	.	.	.	.	.	.	/
CCOC(=O)C(=O)N(CC)C1CCS(=O)(=O)C1 (stereo unspecified)	17	.	.	.	.	.	.
O=C(COC(=O)C1=Cc2ccccc2OC1)NCc1ccc(F)cc1	31.4	.	.	.	.	/	.
COc1ccccc1-n1c(SCC(=O)NC2CCS(=O)(=O)C2)nc2ccccc2c1=O (stereo unspecified)	18.7	.	.	.	.	.	.
COc1cc(/C=C2/SC(=S)N(Cc3ccccc3)C2=O)ccc1OCC(=O)O	.	.	.	.	.	.	/
SMILES	E coli Lon inh	Cardiac RTF inh	RTF Ca sens act	Keap1-Nrf2 PPI	LANA DNA inh	LANA-H2B inh	E coli Lon conf
O=C(NCCc1ccc(F)cc1)c1coc(=O)c(Br)c1	.	.	.	.	.	.	/
COc1cc2c(cc1OC)-c1cc3ccc4c(c3c[n+]1CC2)OCO4	156	.	54	.	.	.	106
CCO[C@H]1OC(C(=O)N2CCN(Cc3ccccc3)CC2)=C[C@@H](C)[C@@H]1CCCO	28	.	.	.	.	.	.
O=C(NCC1CCCCC1)c1cc([N+](=O)[O-])ccc1N1CCOCC1	.	.	.	.	.	.	/
O=[N+]([O-])c1ccc(CSc2nnc(-c3cccnc3)o2)cc1	.	.	.	.	.	.	/
CC(=O)Nc1cccc(NC(=O)CSc2nc(=O)n(CCN3CCOCC3)c3c2CCC3)c1	105.2	.	.	.	.	.	.
COc1ccc(C(=O)NCC(=O)N/N=C/c2cn(C)c3ccccc23)cc1OC	.	.	.	.	.	.	/
CCCCn1c(N)c(Br)c(=O)[nH]c1=O	.	.	.	.	.	.	/
O=C1Nc2ccc(Br)cc2C12NNc1ccccc1O2 (stereo unspecified)	.	.	.	.	.	.	/
